# “And” between values parts separate entries of the source, which are not always exact repeats. Equal values may be shown once. Values without a mark were called inactive. Inconclusive results are not listed. More than one record can exist for a structure, and the calls need not agree. The source made the active and inactive calls. Unless noted, calls come from the whole dose curve; as a rule, active = well fitted curve in the direction sought with a large enough effect; inconclusive = small, poorly fitted or top-dose-only effect, or another doubt; inactive = no such curve, though single readings can be large; an effect the other way counts as inactive or inconclusive.
# Tests used:
# [1] = Drug repurposing screens with cells derived from glioblastoma tumor samples (AID 1345199); details: GBM patient neurospheres viability, ATP luminescence, 48 h; note: nearly all actives have a fitted effect of over 40% in size; note: potency is the fitted concentration of half-maximal effect; for activity, negative = cell killing: % is set by controls: 0 for no effect and ±100 for the full control effect
# Summary of the method: (§1)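 Four patient lines of CD133+ GBM neurospheres were screened at several concentrations; hits were retested in those lines plus three slower-growing GBM lines, using 48-hour treatment and ATP-based viability.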
# astro = control astrocytes; assay: as above; details: viability, ATP luminescence, 48 h; series mostly up to 45.9 µM
# Summary of the method: as §1
# [2] = qHTS assay to identify inhibitors of the type 1 interferon - major histocompatibility complex class I in skeletal muscle: Counter screen cell viability and HiBit confirmation (AID 1347412); details: iHSKM muscle cells + IFN-b, HiBiT or CellTiter-Glo, 24 h; for activity change, negative = inhibition: at 45.9 µM (top of the series); note: potency is the fitted concentration of half-maximal effect; for activity change, negative = inhibition: % is set by controls: 0 for no effect and ±100 for the full control effect; for all read-outs here: nearly all actives have a fitted effect of over 60% in size
# Summary of the method: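 Duplicate plates, pinned identically: one read for HiBiT-tagged endogenous HLA-B luminescence, the other for ATP-content viability via CellTiter Glo. Cells were genome-engineered human myoblasts given 4 ng/ml IFN-b; compounds 12-pt, 1:3 from 46 uM final; 24 hr exposure.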
# [3] = molecular target: Nuclear receptor subfamily 1 group I member 2 (Rattus norvegicus) (UniProt Q9R1A7); assay: qHTS assay for small molecule activators of the rat pregnane X receptor (rPXR) signaling pathway (AID 651751; call rule not given here; note: 0% is about no effect); details: rPXR reporter cells, luciferase (One-Glo), 24 h
# Nuclear receptor subfamily 1 group I member 2 (Rattus norvegicus), sequence (Q9R1A7 whole entry, looked up): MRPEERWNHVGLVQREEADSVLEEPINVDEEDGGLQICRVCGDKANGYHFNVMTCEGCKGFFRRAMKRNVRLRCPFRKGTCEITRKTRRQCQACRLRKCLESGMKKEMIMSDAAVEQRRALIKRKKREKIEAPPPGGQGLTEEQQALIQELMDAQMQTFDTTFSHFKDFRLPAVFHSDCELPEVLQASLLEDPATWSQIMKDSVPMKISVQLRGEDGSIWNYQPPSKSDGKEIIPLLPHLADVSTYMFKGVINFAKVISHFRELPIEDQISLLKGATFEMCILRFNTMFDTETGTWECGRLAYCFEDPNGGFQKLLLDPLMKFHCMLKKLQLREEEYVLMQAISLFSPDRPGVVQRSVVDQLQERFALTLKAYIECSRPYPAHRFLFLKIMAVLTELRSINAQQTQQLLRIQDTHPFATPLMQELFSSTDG
# [4] = qHTS assay for small molecule activators of the human pregnane X receptor (PXR) signaling pathway (AID 720659; call rule not given here; note: 0% is about no effect); details: DPX-2 HepG2 CYP3A4-luciferase, 24 h; series mostly up to 92.3 µM
# [5] = at 45.9 µM (top of the series), tumour line D
# [6] = at 46.1 µM (top of the series), tumour line C
# [7] = at 46 µM (top of the series), tumour line A
# [8] = at 45.9 µM (top of the series), tumour line B
smiles,measurement,setting,value
N=c1ccn2c(n1)O[C@H]1[C@H](O)[C@@H](CO)O[C@H]12,"activity, negative = cell killing",[1]; [5],-31.3%
same,"activity, negative = cell killing",[1]; [6],-5.87%
same,Potency,astro,inactive
CCCCCC[C@@H](O)C/C=C\CCCCCCCC(=O)O,"activity, negative = cell killing",[1]; [5],-4.78% and -10.9%
same,"activity, negative = cell killing",[1]; [7],-28%
same,"activity, negative = cell killing",[1]; [6],-19.3% and -4.11%
same,Potency,[1]; tumour line A,20 µM (active)
same,Potency,astro,inactive
O=C1C(SCCO)=C(SCCO)C(=O)c2ccccc21,Potency,[2]; HiBiT,2.79 µM (active)
same,Potency,[2]; Viability,4.97 µM (active)
O=[N+]([O-])c1ccc2c(c1)S(=O)(=O)C=C2,Potency,[2]; HiBiT,1.76 µM (active)
CC[C@H]1OC(=O)[C@H](C)C(=O)[C@H](C)[C@@H](O[C@@H]2O[C@H](C)C[C@H](N(C)C)[C@H]2O)[C@](C)(OC)C[C@@H](C)C(=O)[C@H](C)[C@H]2N(CCCCn3cnc(-c4cccnc4)c3)C(=O)O[C@]12C,"activity, negative = cell killing",[1]; [8],-5.03%
same,"activity, negative = cell killing",[1]; [5],5.49%
same,"activity, negative = cell killing",[1]; [7],-23.7%
same,"activity, negative = cell killing",[1]; [6],5.5%
same,Potency,astro,inactive
CN(C)CCC(c1ccc(Cl)cc1)c1ccccn1 (stereo not drawn),max response,[3],3.17%
same,outcome,[4],inactive
C#C[C@]1(O)CC[C@H]2[C@@H]3CCc4cc(O)ccc4[C@H]3CC[C@@]21C,"activity, negative = cell killing",[1]; [8],-15.9%
same,"activity, negative = cell killing",[1]; [6],2.3%
same,Potency,[1]; tumour line A,12.6 µM (active)
O=C(Nc1ccncc1)c1cc([N+](=O)[O-])ccc1Cl,Potency,[2]; HiBiT,15.7 µM (active)
same,"activity change, negative = inhibition",[2]; Viability,-27.4%
CC(C)(C)c1ccc(S(=O)(=O)/C=C/C#N)cc1,Potency,[2]; HiBiT,2.79 µM (active)
same,Potency,[2]; Viability,11.1 µM (active)
CC(C)NCC(O)COc1cccc2ccccc12 (stereo not drawn),max response,[3],2% and 7.81%
Cc1ccc(S(=O)(=O)/C=C/C#N)cc1,Potency,[2]; HiBiT,5.57 µM (active)
same,Potency,[2]; Viability,17.6 µM (active)
O=C(O)/C=C/C(O)c1ccc(Cl)cc1 (stereo not drawn),"activity, negative = cell killing",[1]; [8],1.63%
same,"activity, negative = cell killing",[1]; [5],7.64%
same,"activity, negative = cell killing",[1]; [7],-31.6%
same,"activity, negative = cell killing",[1]; [6],1.95%
same,Potency,astro,inactive
CCCCC[C@H](O)/C=C/[C@@H]1[C@@H](C/C=C\CCCC(=O)O)[C@@H](O)C[C@H]1O,"activity, negative = cell killing","[1]; at 20 µM (top of the series), tumour line C",-5.83%
same,"activity, negative = cell killing","[1]; at 21.2 µM (top of the series), tumour line B",0.321%
same,"activity, negative = cell killing","[1]; at 21.2 µM (top of the series), tumour line D",-15.4%
same,"activity, negative = cell killing",[1]; [8],1.47%
same,"activity, negative = cell killing",[1]; [5],-6.45%
same,"activity, negative = cell killing",[1]; [7],-9.88%
same,"activity, negative = cell killing",[1]; [6],-1.95%
same,Potency,astro,inactive
COc1cc(/C=C/C(=O)CC(=O)/C=C/c2ccc(O)c(OC)c2)ccc1O,"activity, negative = cell killing",[1]; [8],-25.8%
same,"activity, negative = cell killing",[1]; [5],-25.7%
same,"activity, negative = cell killing",[1]; [6],-20.1%
same,Potency,[1]; tumour line A,12.6 µM (active)
COc1ccc(/C=C2\COc3ccc(C)cc3C2=O)cc1O,Potency,[2]; HiBiT,14 µM (active)
same,"activity change, negative = inhibition",[2]; Viability,-21.6%
C[N+](C)(C)CCOP(=O)(O)OP(=O)([O-])OC[C@H]1O[C@@H](n2ccc(N)nc2=O)[C@H](O)[C@@H]1O,"activity, negative = cell killing",[1]; [8],-6.25% and -7.43%
same,"activity, negative = cell killing",[1]; [5],-2.69% and -5.13%
same,"activity, negative = cell killing",[1]; [7],-13.9%
same,"activity, negative = cell killing",[1]; [6],-5.84% and 8.06%
CCOC(=O)C1=C(C)NC(C)=C(C(=O)OCC)C1c1c(F)c(F)c(F)c(F)c1F,"activity change, negative = inhibition",[2]; HiBiT,-2.44%
same,"activity change, negative = inhibition",[2]; Viability,9.02%

# Reference: PubChem BioAssay (NCATS)
